Measurements: PubChem BioAssay (NCI)
This is part of a sample that, as a whole, favours compounds with a hit. Of some 83,000 tested, about 20% had one in any assay.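 The test compound was applied at a single concentration to cells in 96-well plates for 48 hours, and percent growth was recorded.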 Values without a mark were called inactive. Active and inactive are the calls of the source. The calls were made as follows: active = growth percent below 10; inactive = the rest.

Key:
Assay in all cases: NCI-60 one-dose screen, 48 h (100 = growth as untreated, 0 = no growth, -100 = all killed)
Conditions in all cases: 10 µM unless noted
SR leukemia = tested on: SR leukemia
RPMI-8226 leukemia = tested on: RPMI-8226 leukemia
OVCAR-8 ovarian = tested on: OVCAR-8 ovarian
OVCAR-5 ovarian = tested on: OVCAR-5 ovarian
OVCAR-4 ovarian = tested on: OVCAR-4 ovarian
SK-OV-3 ovarian = tested on: SK-OV-3 ovarian
IGROV1 ovarian = tested on: IGROV1 ovarian
OVCAR-3 ovarian = tested on: OVCAR-3 ovarian
HS 578T breast = tested on: HS 578T breast
NCI/ADR-RES ovarian = tested on: NCI/ADR-RES ovarian
T-47D breast = tested on: T-47D breast
BT-549 breast = tested on: BT-549 breast
MDA-MB-435 melanoma = tested on: MDA-MB-435 melanoma
SW-620 colon = tested on: SW-620 colon
MCF7 breast = tested on: MCF7 breast
HCT-116 colon = tested on: HCT-116 colon
HCC-2998 colon = tested on: HCC-2998 colon
KM12 colon = tested on: KM12 colon

SMILES	growth (SR leukemia)	growth (RPMI-8226 leukemia)	growth (OVCAR-8 ovarian) [%]	growth (OVCAR-5 ovarian) [%]	growth (OVCAR-4 ovarian) [%]	growth (SK-OV-3 ovarian) [%]	growth (IGROV1 ovarian) [%]	growth (OVCAR-3 ovarian)	growth (HS 578T breast)	growth (NCI/ADR-RES ovarian)	growth (T-47D breast)	growth (BT-549 breast)	growth (MDA-MB-435 melanoma)	growth (SW-620 colon)	growth (MCF7 breast)	growth (HCT-116 colon)	growth (HCC-2998 colon)	growth (KM12 colon)
O=C(O)c1ccc(-n2cc(/C=N/Nc3ccc(F)cc3)c(-c3cccc(C(F)(F)F)c3)n2)cc1	87%	47.2%	78.4	78.2	92.4	94.6	74.8	70.8%	89.2%	65.2%	73.2%	95.4%	57.8%	63.3%	46.4%	66.3%	55.2%	52.8%
Nc1ncnc2c1c(C(F)(F)F)cn2[C@@H]1O[C@H](CO)[C@@H](O)[C@H]1O	1.01% (active)	-20.3% (active)	18.1	15.6	24.6	28.2	12.9	5.78% (active)	-0.85% (active)	7.35% (active)	-0.423% (active)	-10.2% (active)	12.3%	5.25% (active)	7.41% (active)	8.38% (active)	7.21% (active)	4.05% (active)
O=C(c1cc(-c2ccc(Cl)cc2)nc2ccccc12)N1N=C(c2ccccc2)CC1c1cc(-c2ccccc2)nn1-c1ccccc1 (centres undefined)	73.4%	86.8%	87.1	89.4	64.3	93.8	60.8	68.8%	89.3%	81.5%	75.5%	84.9%	83.4%	80.6%	76.3%	68.1%	89.5%	68.6%
O=C(O)c1ccc(-n2cc(/C=N/Nc3ccccc3F)c(-c3ccc(O)cc3)n2)cc1	73.6%	59.1%	88.4	80.9	94.8	102	81	82.7%	92.4%	80%	62.7%	80.3%	74.8%	61.8%	73.7%	71.2%	86.4%	57.9%
CC1(C)CC(=O)C2=C(C1)OC1=C(C(=O)CC(C)(C)C1)C2c1ccc(OCc2cn(-c3ccc(F)cc3F)nn2)cc1	58.6%	92.7%	95.3	124	94.4	100	102	95.3%	96.2%	94%	98.5%	110%	92.4%	118%	87.2%	91.9%	122%	90.2%
S=c1[nH]nc(Cn2c3ccccc3c3ccncc32)o1	99.9%	97.3%	94.2	102	96.7	94.5	103	97.8%	106%	102%	96%	105%	102%	104%	109%	102%	106%	102%
C#CCn1c(-c2cc(OC)c(OC)cc2Br)nc(-c2ccccc2)c1-c1ccccc1	16.4%	48.9%	57.4	77.5	63.2	16	40.9	9.74% (active)	66.8%	10.2%	39.3%	60.7%	6.82% (active)	23.9%	19.4%	19.9%	66.8%	20%
O=C1c2ccccc2OC=C(c2ccccc2)N1CCCCNc1ccc(F)cc1	81%	69.8%	80.6	95.7	89.9	67.9	81.9	110%	94.7%	85.8%	36.3%	59.1%	108%	103%	85.6%	59.4%	104%	84.4%
